16 molecules from the supplement of paper PMC12340641 can be followed below.

Assay [1] deals with IKZF1 (dCK*-IKZF1 fusion in HEK293FT) (UniProt Q13422). The assay is described as follows: inhibition of IKZF1 HTRF signal (DMSO = 0%, pomalidomide 10 uM = 100%); higher = lower IKZF1 protein level. Conditions: compound concentration: 5 uM, overnight (~20 h). The procedure, abridged: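 Percent inhibition of IKZF1 signal was calculated per plate with vehicle and a reference degrader as anchors. The anchors were 0% for vehicle and 100% for the degrader, applied to background-subtracted 665/620 nm time-resolved FRET ratios from a commercial HTRF total-IKZF1 kit. Signal came from HEK293FT cells stably expressing an IKZF1 fusion, treated overnight at 37 °C with 5 μM compound in single wells of 384-well plates.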
IKZF1 (dCK*-IKZF1 fusion in HEK293FT), sequence (Q13422 whole entry, looked up, the tested form may be a part): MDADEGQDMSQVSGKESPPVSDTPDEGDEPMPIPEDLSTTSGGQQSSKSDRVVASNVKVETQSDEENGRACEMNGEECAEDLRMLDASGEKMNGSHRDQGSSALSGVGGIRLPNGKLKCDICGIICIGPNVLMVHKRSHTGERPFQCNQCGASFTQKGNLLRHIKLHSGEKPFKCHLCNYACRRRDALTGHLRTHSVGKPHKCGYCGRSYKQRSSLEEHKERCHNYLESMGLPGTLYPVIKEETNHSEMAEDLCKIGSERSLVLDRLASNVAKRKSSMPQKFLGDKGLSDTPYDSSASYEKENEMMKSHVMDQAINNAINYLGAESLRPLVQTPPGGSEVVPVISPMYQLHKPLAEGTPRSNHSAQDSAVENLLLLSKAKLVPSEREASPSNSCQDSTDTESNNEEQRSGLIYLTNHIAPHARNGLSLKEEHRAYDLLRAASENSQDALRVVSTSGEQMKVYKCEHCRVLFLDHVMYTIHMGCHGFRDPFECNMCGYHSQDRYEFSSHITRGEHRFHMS
In general terms: TR-FRET usually uses a lanthanide donor and a delayed reading to cut background.

The next assay has as its system HEK293FT dCK*-only. The assay is described as follows: relative growth in counter assay (no AraC = 100%, AraC + DMSO = 0%); higher = more growth rescue independent of IKZF1. Conditions: compound concentration: 5 uM; AraC concentration: 0.3 uM; overnight pretreatment + 4 days AraC. The procedure, abridged:
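Nuclei were counted by imaging after Hoechst 33342 staining on day 5, in HEK293FT cells (300/well, 384-well) expressing only an engineered kinase construct. Compound at 5 μM went in 2 h after seeding, followed after overnight at 37 °C by a nucleoside suicide substrate at 0.3 μM plus medium for 4 days. Per plate, wells lacking suicide substrate defined 100% and those with substrate plus vehicle defined 0%.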

The next assay has as its system HEK293FT dCK*-IKZF1. Put plainly: relative growth recovery (pomalidomide 10 uM = 100%, DMSO = 0%); higher = more growth rescue (IKZF1 fusion degradation). Conditions: compound concentration: 5 uM; AraC concentration: 0.3 uM; overnight pretreatment + 4 days AraC. Summed up:
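Means of duplicates from different days are given for growth recovery, normalised per plate against a reference degrader and vehicle. The reference degrader set the 100% level and vehicle the 0% level. HEK293FT cells stably expressing a deoxycytidine kinase–IKZF1 fusion (300/well, 384-well) received 5 μM compound 2 h after seeding and, after overnight at 37 °C, 0.3 μM of a nucleoside suicide substrate plus medium for 4 days. Nuclei stained with Hoechst 33342 were then counted by whole-well imaging on day 5.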

Molecules are shown by their SMILES. Structures can show the parent of a compound that is named as a salt.

In the case of `O=C1c2c(O)cccc2Cc2cccc(O)c21`, the “inhibition of IKZF1 HTRF signal” value in assay [1] worked out at 14%. Further, the “relative growth in counter assay” value in the assay on HEK293FT dCK*-only is -0.62%. The relative growth recovery with HEK293FT dCK*-IKZF1 was -0.185%.
For `O=c1c(O)c(-c2ccc(O)c(O)c2)oc2cc(O)cc(O)c12` [quercetin] the same measures were -26.2%, -7.53% and -2.98%.
Consider `O=C(Nc1ccc2[nH]ccc2c1)c1ccccc1`, for which the “inhibition of IKZF1 HTRF signal” value in assay [1] was -24.8%. Further, in the assay on HEK293FT dCK*-only, the “relative growth in counter assay” value is -3.62%. The relative growth recovery in the assay with HEK293FT dCK*-IKZF1 is -0.01%.
In the case of `c1ccc(C2(c3ccccc3)CC2=C2NCCN2)cc1` [cibenzoline], the “inhibition of IKZF1 HTRF signal” value in assay [1] is -50%. In the assay with HEK293FT dCK*-only, the “relative growth in counter assay” value is 0.23%. Besides, in the assay on HEK293FT dCK*-IKZF1, the relative growth recovery is -0.4%.
In the case of `COC(=O)/C=C/c1cc(O)ccc1O` [erbstatin-analog], in assay [1], the “inhibition of IKZF1 HTRF signal” value is -21.1%. Moreover, in the assay on HEK293FT dCK*-only, the “relative growth in counter assay” value was -32.8%. For the same molecule, the relative growth recovery in the assay with HEK293FT dCK*-IKZF1 is -11.6%.
For `O=C(NCC1CCCCN1)c1cc(OCC(F)(F)F)ccc1OCC(F)(F)F` (stereo not drawn) [flecainide] the same measures were -38%, -3.96% and 0.135%.
The like results for `CC(CCc1ccc(O)cc1)NCCc1ccc(O)c(O)c1` (stereo not drawn) [Dobutamine (hydrochloride)] were, in that order, -39.6%, -8.05% and -1.22%.
Turning to `Nc1cc(N2CCCCC2)nc(N)[n+]1[O-]`, in assay [1], the “inhibition of IKZF1 HTRF signal” value is -27.1%. Further, the “relative growth in counter assay” value in the assay on HEK293FT dCK*-only is -5.79%. Also, in the assay on HEK293FT dCK*-IKZF1, the relative growth recovery was -0.55%.
`CCC1(O)CC2CN(CCc3c([nH]c4ccccc34)[C@@](C(=O)OC)(c3cc4c(cc3OC)N(C=O)C3[C@]45CCN4CC=C[C@@](CC)([C@@H](OC(C)=O)[C@]3(O)C(=O)OC)[C@H]45)C2)C1` (stereo partly drawn) [Vincristine sulfate]: the “inhibition of IKZF1 HTRF signal” value in assay [1] was -23.3%. The “relative growth in counter assay” value with HEK293FT dCK*-only was -33.7%. In the assay on HEK293FT dCK*-IKZF1, the relative growth recovery is -11.8%.
In the case of `COc1cc(/C=C/C(=O)CC(=O)/C=C/c2ccc(O)c(OC)c2)ccc1O` [Curcumin], in assay [1], the “inhibition of IKZF1 HTRF signal” value is -0.83%. The “relative growth in counter assay” value in the assay with HEK293FT dCK*-only is -25.9%. Besides, the relative growth recovery with HEK293FT dCK*-IKZF1 is -6.48%.
For `CCCCCCC[N+](CC)(CC)CCCCc1ccc(Cl)cc1` [clofilium], the “inhibition of IKZF1 HTRF signal” value in assay [1] is -21.8%. In addition, the “relative growth in counter assay” value in the assay with HEK293FT dCK*-only was -3.59%. Further, the relative growth recovery in the assay with HEK293FT dCK*-IKZF1 was -1.53%.
Take `CCCCCNC(=N)N/N=C/c1c[nH]c2ccc(OC)cc12`: in assay [1], the “inhibition of IKZF1 HTRF signal” value is -1.99%. The “relative growth in counter assay” value with HEK293FT dCK*-only was -5.1%. In the assay with HEK293FT dCK*-IKZF1, the relative growth recovery was -2.16%.
On to `O=c1[nH]c(=O)n([C@H]2C[C@H](O)[C@@H](CO)O2)cc1F`, for which, in assay [1], the “inhibition of IKZF1 HTRF signal” value was -24.3%. The “relative growth in counter assay” value in the assay with HEK293FT dCK*-only was -31.1%. For the same molecule, the relative growth recovery in the assay on HEK293FT dCK*-IKZF1 was -9.89%.
For `Cc1cccc(Nc2nc(-c3ccncc3)cs2)c1` the same measures were -51.1%, -8.26% and -0.535%.
Regarding `CN(C)c1ccc2nc3ccc(N(C)C)cc3[s+]c2c1`, the “inhibition of IKZF1 HTRF signal” value in assay [1] was determined as 56.3%. Besides, the “relative growth in counter assay” value in the assay with HEK293FT dCK*-only is -29.4%. The relative growth recovery in the assay with HEK293FT dCK*-IKZF1 was -11.5%.
Regarding `Nc1ccc(S(=O)(=O)Nc2ncccn2)cc1`, in assay [1], the “inhibition of IKZF1 HTRF signal” value was -27.2%. Moreover, the “relative growth in counter assay” value in the assay on HEK293FT dCK*-only was -9.24%. Further, the relative growth recovery with HEK293FT dCK*-IKZF1 was determined as 2.56%.
